Measured values: PubChem BioAssay AID1626 (SRMLSC, 2009)
“And” between values parts separate entries of the source, which are not always exact repeats. Equal values may be shown once. Hit rate of the full screen: of about 220,000 compounds, about 2,000 (0.91%) were called active. Another 2% or so got no clear call; they are omitted. These entries were drawn from the full list. Entries with a potency or affinity are not part of this list. Unmarked numbers belong to inactive results. Rule as the data show it: inconclusive = inhibition above about 80% without an active follow-up result; inactive = below that; test concentration not stated here.

Assay: M. tuberculosis H37Rv growth inhibitors, H37Rv strain (AID 1626);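 also: bacteria incubated seven days before Alamar blue readout; 0% = bacteria only wells and 100% = bacteria with antibiotic wells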
Settings: hits give high values, concentration not given here
`CCN(CC)CCCNc1cc(C)nc2cc(-c3cccs3)nn12` gave an inhibition of -2.4%.
In the case of `CC(Oc1ccc(Cl)cc1Cl)c1nc(-c2ccc(NC(=O)c3ccccn3)cc2)no1` (stereo not drawn), the inhibition is reported as -3.67%.
In the case of `CC(Oc1ccc(Cl)cc1Cl)c1nc(-c2ccc(NC(=O)c3cccnc3)cc2)no1` (stereo not drawn), the inhibition is reported as 76.2%.
`CCCOc1ccc(-c2nc(OC)c3ccccc3n2)cc1` gave an inhibition of 77%.
Compound `Nc1ccc(/C=C/C(=O)c2ccco2)cc1` has an inhibition of 78.3%.
In the case of `O=C(/C=C/c1ccc(Br)cc1)c1ccc(NC(=O)c2ccco2)cc1`, the inhibition is reported as 10.8%.
With `S=c1[nH]c2cc3ccccc3cc2[nH]1` the inhibition was 73.9% and 72.9%.
Work on `S=c1[nH]c2ccccc2[nH]1` yielded an inhibition of -2.67%.
For `O=C(Cc1ccc(S(=O)(=O)N2CCCC2)s1)Nc1nc2c(s1)CCCC2`, the inhibition was 1.89%.
Compound `Cc1ccccc1COc1ccc(/C=C(\C#N)C(N)=O)cc1` has an inhibition of 6.69%.
`CCOc1ccc(OCCN(C)Cc2ccccc2)cc1` gave an inhibition of 4.01%.
`Oc1ccc(-c2nc3ccc4ccccc4c3c3c2CCC3)cc1O` gave an inhibition of 1.26%.
`COc1cc(-c2nc3ccc4ccccc4c3c3c2CCC3)ccc1O` showed an inhibition of 20.8%.
For `COc1cc(-c2nc3ccc4ccccc4c3c3c2CCC3)cc(OC)c1OC`, the inhibition was -4.59%.
`Cc1cc(-c2cccc([N+](=O)[O-])c2)nc2ccc3ccccc3c12` gave an inhibition of -9.17%.
For `Cc1ccc(/C=C/C(=O)NCc2ccncc2)cc1`, the inhibition was 7.66%.
`Cn1c(N)c(C(=O)COC(=O)C2CCCC2)c(=O)n(C)c1=O` gave an inhibition of -2.87%.
With `Cc1ccc(S(=O)(=O)N(C)C)cc1NC(=S)NNC(=O)C(N)=O` the inhibition was 1.54%.
Compound `CCCCCCC(=O)N(O)C1CC(=O)N(c2ccc(Cl)cc2)C1=O` (stereo not drawn) has an inhibition of 7.87%.
Compound `CCOCCOC(=O)c1cccc(NC(=O)OCC)c1` has an inhibition of -3.13%.
Work on `C=CCn1c(O)c(N=NC(=O)CNC(=O)/C=C/c2ccco2)c2ccccc21` yielded an inhibition of -15.1%.
Compound `Cc1cc2ncn(/N=C/c3cccnc3)c2cc1C` has an inhibition of 7.38%.
For `Cc1nc2ccccc2n1/N=C/c1cccnc1`, the inhibition was -6.36%.
In the case of `Cc1ccc(/C=N/n2c(C)nc3ccccc3c2=O)s1`, the inhibition is reported as -1.18%.
For `O=[N+]([O-])c1ccc(O)c(/C=N/n2c(CO)nc3ccccc32)c1`, the inhibition was -3.46%.
Work on `Cc1cc2ncn(/N=C/c3cc(Br)ccc3O)c2cc1C` yielded an inhibition of -5.04%.
`OCc1nc2ccccc2n1/N=C/c1cccs1` showed an inhibition of 1.55%.
In the case of `OCCN(CCO)CC(O)COc1ccc(C23CC4CC(CC(C4)C2)C3)cc1` (stereo not drawn), the inhibition is reported as 24.6%.
Compound `CCC1CCCCN1CCCNC(=O)Cn1nc(-c2ccc(C)cc2)ccc1=O` (stereo not drawn) has an inhibition of -8.72%.
Compound `O=C(CSc1nnc(-c2ccco2)n1Cc1ccco1)Nc1ccccc1` has an inhibition of -2.58%.
For `Cc1cccc(NP(=O)(Oc2ccccc2F)Oc2ccccc2F)c1C`, the inhibition was 1.18%.
Work on `O=C(NCc1ccccc1)c1ccccc1-c1nc2ccccc2[nH]1` yielded an inhibition of 4.78%.
Work on `CCOC(=O)Cc1c(C)nc2c(-c3ccc(Cl)cc3)c(C)[nH]n2c1=O` yielded an inhibition of 78.8%.
`Cc1ccc(-c2csc(NC(=O)CSc3nc(C)cc(=O)[nH]3)n2)cc1` showed an inhibition of 1.91%.
For `OC(c1cc(C(F)(F)F)nc2c(Cl)cc(Cl)cc12)C1CCCCN1` (stereo not drawn), the inhibition was 49.4%.
In the case of `Clc1ccc(-c2cc(-c3nnc4n3CCCCC4)c3ccccc3n2)cc1`, the inhibition is reported as 71.9%.
`CCN(CC)S(=O)(=O)c1ccc(N2CCCC2)c(NC(=O)CC(C)(C)C)c1` showed an inhibition of -7.98%.
In the case of `O=C(Nc1cc(Sc2ccccn2)cc([N+](=O)[O-])c1)c1ccc(Cl)cc1`, the inhibition is reported as 7.55%.
`COC(=O)c1cc(OC)c(OC)cc1NC(=S)Nc1cc(Cl)ccc1OC` showed an inhibition of -12%.
Compound `O=C(Nc1nc(-c2cc3ccccc3oc2=O)cs1)c1ccco1` has an inhibition of -2.76%.
`Nc1ccc(Nc2nc(-c3cc4ccccc4oc3=O)cs2)cc1` showed an inhibition of -8.26%.
With `CC1=C(C(=O)Nc2ccccc2)C2(CCCCC2)C(C#N)=C(S)N1` the inhibition was -2.79%.
For `Cc1ccc(S(=O)(=O)N(C)C)cc1NC(=O)COC(=O)CCC(=O)c1cccs1`, the inhibition was 0.54%.
For `COc1ccc2c(c1)c(C(=O)CN1CCN(C(=O)c3ccco3)CC1)c(C)n2C`, the inhibition was 3.66%.
`Cc1ccc(NCC(=O)c2ccc([N+](=O)[O-])cc2)cc1` showed an inhibition of 6.43%.
`COc1ccc(C(CC(=O)c2ccc(C)cc2)Nc2ccc([N+](=O)[O-])cc2)cc1` (stereo not drawn) gave an inhibition of 13.5%.
With `CC1(C)CC(=O)c2sc(N3CCCCC3)nc2C1` the inhibition was 1.75%.
Compound `Fc1ccc(-c2nnn3c2nc(NCc2ccccc2)c2ccccc23)cc1` has an inhibition of -3.18%.
